ATXN2 expr inh – Primary qHTS for Inhibitors of ATXN expression; HEK-293 ATXN2-luciferase reporter, luminescence, 24 h; 360,000 compounds, 0.72% hits; Potency, µM (titrated, usually from 57 µM), for the others: top-dose activity change, negative = inhibition, actives largely listed as inhibitors; note: potency is the fitted concentration of half-maximal effect; % is set by controls: 0 for no effect and ±100 for the full control effect; nearly all actives have a fitted effect of over 55% in size
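ATXN2-luciferase reporter cells (luciferase flanked by upstream and downstream ATXN2 gene portions) were treated 24 h at 37 °C with compounds at up to 57 uM. SteadyGlo luminescence gave expression; GF-AFC fluorescence gave viability.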
CtBP-E1A inh – qHTS Assay for Inhibitors of the CtBP/E1A Interaction | CtBP / adenovirus E1A interaction (AlphaScreen) | AlphaScreen GST-E1A/His-CtBP binding, 1536-well; active compounds read low | activity change, % (test concentration not listed) | 340,000 compounds, 0.49% hits; in the data active = activity change below about -65%; inconclusive = mostly about -30% to -63%; note: % is set by controls: 0 for no effect and ±100 for the full control effect
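Protein mix (5X: 125 nM each GST-E1A, His-CtBP) was incubated with pinned compound 2 h at 37 deg C in dark, in 50 mM Tris pH 8.0 buffer with 300 mM NaCl. Glutathione donor and nickel acceptor beads followed; AlphaScreen signal read after 1 h.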
Six1-Eya2 inh – qHTS Assay for Inhibitors of the Six1/Eya2 Interaction. Homeobox protein SIX1 (Homo sapiens) + Protein phosphatase EYA2 (Homo sapiens), …. activity change, % (concentration not given with the values). AID 651725, 2012. 360,000 compounds, 0.56% hits. AlphaScreen GST-Six1/His-Eya2 binding, biochemical; active compounds read low; in the data active = activity change below about -65%; inconclusive = mostly about -30% to -63%; note: % is set by controls: 0 for no effect and ±100 for the full control effect
Target sequence (O00167 whole entry, looked up): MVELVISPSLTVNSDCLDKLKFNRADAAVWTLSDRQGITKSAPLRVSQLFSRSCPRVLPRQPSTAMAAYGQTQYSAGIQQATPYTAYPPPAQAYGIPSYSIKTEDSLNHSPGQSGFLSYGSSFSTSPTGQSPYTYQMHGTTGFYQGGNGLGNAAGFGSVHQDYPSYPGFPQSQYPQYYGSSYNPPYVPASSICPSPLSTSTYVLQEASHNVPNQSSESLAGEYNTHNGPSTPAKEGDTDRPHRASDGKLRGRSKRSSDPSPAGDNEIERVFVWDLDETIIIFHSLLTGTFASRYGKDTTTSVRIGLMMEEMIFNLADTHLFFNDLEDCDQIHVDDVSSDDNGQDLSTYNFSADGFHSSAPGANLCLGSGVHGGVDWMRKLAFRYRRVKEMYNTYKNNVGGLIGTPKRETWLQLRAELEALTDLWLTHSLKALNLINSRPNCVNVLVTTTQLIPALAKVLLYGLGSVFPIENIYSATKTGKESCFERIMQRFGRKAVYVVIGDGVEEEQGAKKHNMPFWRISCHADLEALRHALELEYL
Target sequence (Q15475 whole entry, looked up): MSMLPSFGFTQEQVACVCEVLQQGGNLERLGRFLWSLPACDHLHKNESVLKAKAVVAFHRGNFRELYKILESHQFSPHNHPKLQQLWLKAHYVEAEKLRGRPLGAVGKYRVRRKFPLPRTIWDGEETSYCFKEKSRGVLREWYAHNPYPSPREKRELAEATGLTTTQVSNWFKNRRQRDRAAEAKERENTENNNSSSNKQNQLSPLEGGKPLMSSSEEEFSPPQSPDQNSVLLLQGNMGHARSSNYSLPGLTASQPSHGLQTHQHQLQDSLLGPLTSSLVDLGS
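Homogeneous AlphaScreen proximity assay pairing GST-Six1 with His-tagged Eya2 (added as 5X mix: 250 nM and 500 nM) in 50 mM Tris pH 8.0, 300 mM NaCl, 1 mM TCEP. Glutathione donor and nickel acceptor beads; 1 h, 37 °C, dark.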
ATXN viability – Viability Counterscreen for Primary qHTS for Inhibitors of ATXN expression | Potency, µM (doses to about 56.7 µM), usual class: cytotoxic | 400,000 compounds, 0.49% hits | S2 cells (HEK-293 line with an ATXN2-luciferase reporter) viability, CellTiter-Fluor protease fluorescence, 24 h; note: potency is the fitted concentration of half-maximal effect; nearly all actives have a fitted effect of over 40% in size
TGFb inhibitor – qHTS for Inhibitors of TGF-b. HepG2 CAGA-GFP TGF-b/SMAD3 reporter, GFP fluorescence, 18 h; TGF-beta stimulated, 500 pg/mL final. 410,000 compounds, 1.2% hits. Potency, µM (doses to about 46.1 µM), for inactives: at the highest dose activity, negative = inhibition, actives largely listed as inhibitors; note: potency is the fitted concentration of half-maximal effect; % is set by controls: 0 for no effect and ±100 for the full control effect; nearly all actives have a fitted effect of over 65% in size
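GFP signal (ex488/em500-530) from TGF-beta-stimulated HEPG2 CAGA-GFP cells, 500 pg/mL final, 18 h at 37 degrees C in DMEM plus 1% FBS, normalized to unstimulated and DMSO-stimulated controls.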
HepG2 viability – qHTS for Inhibitors of TGF-b: Cytotox Counterscreen; HepG2 CAGA-GFP viability, ATP luminescence, 18 h; Potency, µM (top dose mostly 46.1 µM), for the others: top-dose activity change, negative = cytotoxicity, usual class: cytotoxic; 410,000 compounds, 0.76% hits; note: potency is the fitted concentration of half-maximal effect
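CellTiter-Glo luminescence gave cytotoxicity after 18 hours at 37 degrees C. The cells were HepG2 CAGA-GFP in 1% FBS DMEM, stimulated with 500 pg/mL TGF-beta after compound addition. %Activity was normalised to no-cell wells (complete cell-killing) and DMSO (no toxicity), and curves were fitted and classified.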
* = called active by the depositor; i = inactive; ? = inconclusive; / = no result given. Shown are actives, neighbours in structure and some others; about 2.8% of the full set was active somewhere. Unless noted, calls come from the whole dose curve; as a rule, active = well fitted curve in the direction sought with a large enough effect; inconclusive = small, poorly fitted or top-dose-only effect, or another doubt; inactive = no such curve, though single readings can be large; an effect the other way counts as inactive or inconclusive.

SMILES	ATXN2 expr inh	CtBP-E1A inh	Six1-Eya2 inh	ATXN viability	TGFb inhibitor	HepG2 viability
O=c1c(Cl)c(Cl)cnn1Cc1nnc(-c2ccc(Cl)cc2)o1	?	8	-25	?	13µM*	11µM*
CC(=O)c1c(C)oc2ccc(N(C(C)=O)S(=O)(=O)c3ccc(Br)cc3)cc12	-20%	8	-7	i	?	-29%
O=C(Nc1ccccn1)c1onc2c1CCCC2	?	-6	14	i	0%	5µM*
COc1ccc(NC(=O)CCC(=O)c2cccs2)c(OC)c1	44%	0	-4	i	?	-12%
COc1cc([C@H]2c3[nH]c4ccccc4c3C[C@H]3C(=O)N4[C@@H](c5cc(OC)c(OC)c(OC)c5)c5[nH]c6ccccc6c5C[C@H]4C(=O)N23)cc(OC)c1OC	?	-3	2	16µM*	?	14µM*
NCCc1nnc(SCC(=O)Nc2cccc(Cl)c2)o1	/	/	-1	i	10%	-36%
O=C(NN1C(=O)/C(=C/c2cccs2)SC1=S)c1ccncc1	-6%	-72*	-70*	?	-16%	-21%
O=C(CCCN1C(=O)/C(=C/c2cccc(Br)c2)SC1=S)Nc1ccccn1	10µM*	-3	-5	?	-12%	-18%
O=C(CCSc1ccccc1)OCn1nnc2ccccc2c1=O	5%	13	7	i	4µM*	-7%
Oc1ccc(N=Nc2ccccc2)o1	-19%	-4	2	?	?	13µM*
COc1cc(/C=N/NC(N)=S)ccc1OCc1ccc(C)cc1	/	-5	-22	i	18µM*	-7%
COc1cccc(/C=N/NC(=O)c2ccc3nc[nH]c3c2)c1O	6%	-96*	-87*	i	6%	-24%
Cc1ccc(S(=O)(=O)Nc2ccc(-c3csc(-c4ccccc4)n3)cc2)cc1	-4%	-3	-3	?	?	13µM*
CCc1ccc(NC(=O)Cn2c(=O)n(CCC(=O)NCCc3ccc(OC)c(OC)c3)c(=O)c3ccccc32)cc1	11%	/	/	i	13%	1%
Cc1c(C)c2c(OCC(=O)N3CCC(O)CC3)cc3c(c2oc1=O)CCC(C)(C)O3	-15%	-19	-19	i	-17%	-8%
COC1=CC(=O)c2c(ccc3ncnc(N)c23)C1=O	2.8µM*	5	?	3.5µM*	0.89µM*	1.4µM*
CC(=O)OCCN(C)c1cc(SC(C)C)c2nonc2c1[N+](=O)[O-]	-26%	5	-2	?	2%	2%
Cc1ccc(NS(=O)(=O)c2cccc3cccnc23)c(Br)c1	3%	-5	-2	i	20%	-2%
COc1ccc(C2C3C=CCCC3(C)C(=O)N2Cc2ccccc2)cc1Cl (stereo not drawn)	/	/	/	/	14µM*	-43%
Cc1ccc2nc(-c3ccccc3F)c(Nc3ccc(Cl)cc3)n2c1	/	/	/	/	?	-47%
Cc1[nH]c2ccc(C(=O)N3CCN(c4cccc(Cl)c4)CC3)cc2c1C	9%	7	1	i	?	-22%
O=C(COC(=O)/C(=C/c1cccs1)c1cccs1)NC(c1ccccc1)c1ccccc1	17%	-19	-27	i	13µM*	-31%
Cc1nn(Cc2ccc(Cl)cc2)c(C)c1NC(=O)CSc1nc2c(c(C(F)(F)F)n1)CCc1ccccc1-2	?	-7	-6	?	-23%	0.63µM*
Nc1cc(=O)[nH]c(SC/C=C/c2ccccc2)n1	15%	-6	4	i	-2%	-3%
COC(=O)c1c(OCC2CCCN(C)C2)cc(=O)n2c1CCN(Cc1ccc(OC)c(O)c1)CC2 (stereo not drawn)	/	/	/	i	/	/
SMILES	ATXN2 expr inh	CtBP-E1A inh	Six1-Eya2 inh	ATXN viability	TGFb inhibitor	HepG2 viability
CCCCN1C(=O)c2[nH]nc(-c3ccccc3O)c2C1c1cc(Br)c(O)c(OC)c1 (stereo not drawn)	/	/	/	/	-43%	-31%
C[N+](C)(C)c1ccc(/C=C/c2ccnc3ccccc23)cc1	/	/	/	/	?	2%
C/C(=N\O)[C@@H](C)NCC(C)(C)CN[C@H](C)/C(C)=N/O	-11%	/	/	i	/	/
Cc1ccc(CNC(=O)c2c[nH]c3ccc(S(=O)(=O)Nc4ccc(C(C)C)cc4)cc3c2=O)cc1	/	/	/	/	?	11µM*
CN(C)c1ccc(C(c2ccc(N(C)C)cc2)c2ccc([N+](=O)[O-])cc2)cc1	-4%	?	-83*	i	4%	-31%
CCN1CCN(c2cc(C)c3cc(NC(=O)c4cccnc4Cl)ccc3n2)CC1	6%	-6	-4	i	26%	3%
CCC(C)S(=O)(=O)c1oc(-c2ccc(F)cc2)nc1S(=O)(=O)c1ccc(F)cc1 (stereo not drawn)	/	/	/	/	?	3.5µM*
CC12CCC=CC1C(c1ccc(F)c(/C=C/c3ccccc3)c1)N(Cc1ccccc1)C2=O (stereo not drawn)	/	/	/	/	-1%	-6%
CC(C)Nc1ccc(Nc2ccnc3cc4ccccc4cc23)cc1	?	-81*	-70*	/	?	11µM*
Cc1ccc(-c2nc(C(=O)NCc3ccc(Cl)cc3)c3n2CCCCC3)cc1	?	/	/	?	?	-8%
CCc1ccc(-c2cc(C(F)(F)F)n3nc(C(=O)Nc4cnn(Cc5ccc(C)cc5)c4)cc3n2)s1	11µM*	12	3	?	2%	-22%
CCn1nc(C)cc1C(=O)Sc1cccc(Br)c1	-2%	10	5	i	?	20µM*
CS/C(N)=N/N=C/c1cc(Br)cc(Br)c1O	/	/	-19	i	6.3µM*	-65%
COc1ccc(C(=O)/C=C2/C(=O)Nc3ccccc32)cc1	?	3	5	?	?	14µM*
